Assay results published in PubChem BioAssay (NCI).
Compounds without any hit were thinned out: in the full panel of roughly 83,000, 20% have a hit.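 Cell lines were cultured in 96-well plates, exposed to a single compound concentration, and assessed for percent growth 48 hours later.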 The source made the active and inactive calls. Rule for the calls: active = growth percent below 10; inactive = the rest.

Columns and labels:
Assay in all cases: NCI-60 one-dose screen, 48 h (100 = growth as untreated, 0 = no growth, -100 = all killed)
Settings in all cases: 10 µM unless noted
HCT-15 colon = test system: HCT-15 colon
HT29 colon = test system: HT29 colon
SNB-75 CNS = test system: SNB-75 CNS
SNB-19 CNS = test system: SNB-19 CNS
U251 CNS = test system: U251 CNS
PC-3 prostate = test system: PC-3 prostate
SK-MEL-5 melanoma = test system: SK-MEL-5 melanoma
UACC-62 melanoma = test system: UACC-62 melanoma
LOX IMVI melanoma = test system: LOX IMVI melanoma
SK-MEL-28 melanoma = test system: SK-MEL-28 melanoma
SK-MEL-2 melanoma = test system: SK-MEL-2 melanoma
EKVX NSCLC = test system: EKVX NSCLC
SN12C renal = test system: SN12C renal
UO-31 renal = test system: UO-31 renal
TK-10 renal = test system: TK-10 renal
ACHN renal = test system: ACHN renal
CAKI-1 renal = test system: CAKI-1 renal
A498 renal = test system: A498 renal
CCRF-CEM leukemia = test system: CCRF-CEM leukemia
MOLT-4 leukemia = test system: MOLT-4 leukemia

Measured: growth

N#Cc1c(-c2ccc(Cl)cc2)nc(NN=Cc2cccc(Cl)c2)nc1N1CCOCC1
inactive: HCT-15 colon 35.4% | HT29 colon 40.4% | SNB-75 CNS 80.1% | SNB-19 CNS 104% | U251 CNS 78.9% | PC-3 prostate 73.5% | SK-MEL-5 melanoma 92.5% | UACC-62 melanoma 98.1% | LOX IMVI melanoma 85.5% | SK-MEL-28 melanoma 106% | SK-MEL-2 melanoma 96.5% | EKVX NSCLC 77.7% | SN12C renal 91.8% | UO-31 renal 53.5% | TK-10 renal 106% | ACHN renal 74.3% | CAKI-1 renal 67.4% | A498 renal 42.2% | CCRF-CEM leukemia 72.5% | MOLT-4 leukemia 53.3%

CNC1=C([N+](=O)[O-])C(c2ccc(OC)cc2)C(C#N)=C(c2ccc[nH]2)O1 (stereo not given)
inactive: HCT-15 colon 106% | HT29 colon 107% | SNB-75 CNS 88.6% | SNB-19 CNS 97% | U251 CNS 101% | PC-3 prostate 97.1% | SK-MEL-5 melanoma 98.2% | UACC-62 melanoma 91.8% | LOX IMVI melanoma 99% | SK-MEL-28 melanoma 108% | SK-MEL-2 melanoma 108% | EKVX NSCLC 99.7% | SN12C renal 97.1% | UO-31 renal 89.3% | TK-10 renal 117% | ACHN renal 105% | CAKI-1 renal 92.6% | A498 renal 96.8% | CCRF-CEM leukemia 43.1% | MOLT-4 leukemia 108%

COc1ccc(/C(C)=C(\c2ccc(Cl)cc2)c2ccc(OCCCN(C)C)cc2)cc1
inactive: HCT-15 colon 20.4% | SNB-75 CNS 97.2% | SNB-19 CNS 73.8% | U251 CNS 41% | PC-3 prostate 68.2% | SK-MEL-5 melanoma 37.8% | UACC-62 melanoma 83.9% | LOX IMVI melanoma 22.1% | SK-MEL-28 melanoma 75.1% | SK-MEL-2 melanoma 90.4% | EKVX NSCLC 88.6% | SN12C renal 79.9% | UO-31 renal 64.5% | TK-10 renal 94.7% | ACHN renal 91.9% | CAKI-1 renal 67.1% | A498 renal 93.4% | CCRF-CEM leukemia 53.1% | MOLT-4 leukemia 55.8%
active: HT29 colon 1.29%

COc1cc2cc(Oc3ccc(NC(=O)Nc4ccc(Cl)c(Cl)c4)cc3)c(C)nc2cc1OCCN1CCCCC1
inactive: HCT-15 colon 71.6% | HT29 colon 19.9% | SNB-75 CNS 96.8% | SNB-19 CNS 99.3% | U251 CNS 53.2% | SK-MEL-5 melanoma 89% | UACC-62 melanoma 106% | LOX IMVI melanoma 99.1% | SK-MEL-28 melanoma 98.2% | SK-MEL-2 melanoma 124% | EKVX NSCLC 99.8% | SN12C renal 101% | UO-31 renal 88.2% | TK-10 renal 133% | ACHN renal 106% | CAKI-1 renal 78% | A498 renal 86.8% | MOLT-4 leukemia 64.6%
active: PC-3 prostate -30.2% | CCRF-CEM leukemia 9.57%

c1ccc2cc(Cn3cc[n+](Cc4ccc5ccccc5c4)c3)ccc2c1
active: HT29 colon -31% | SK-MEL-5 melanoma -46.4% | SK-MEL-2 melanoma -11.5% | TK-10 renal 8.12%
inactive: HCT-15 colon 91.2% | SNB-75 CNS 19.3% | SNB-19 CNS 29.8% | U251 CNS 21.8% | PC-3 prostate 15.4% | UACC-62 melanoma 10.3% | LOX IMVI melanoma 37.5% | SK-MEL-28 melanoma 20.3% | EKVX NSCLC 51.7% | SN12C renal 18.2% | UO-31 renal 70.6% | ACHN renal 90.6% | CAKI-1 renal 96% | A498 renal 75.9% | CCRF-CEM leukemia 21.7% | MOLT-4 leukemia 25%

CN(Cc1ccccc1)c1nc(Cl)c(C2CC(c3ccc(Cl)cc3)=NN2c2cc(Cl)cc(Cl)c2)s1 (stereo not given)
inactive: HCT-15 colon 98.8% | HT29 colon 92.9% | SNB-75 CNS 90.4% | SNB-19 CNS 108% | U251 CNS 109% | PC-3 prostate 92.5% | SK-MEL-5 melanoma 107% | UACC-62 melanoma 98.1% | LOX IMVI melanoma 97.8% | SK-MEL-28 melanoma 112% | SK-MEL-2 melanoma 104% | EKVX NSCLC 94.4% | SN12C renal 106% | UO-31 renal 96.9% | TK-10 renal 117% | ACHN renal 102% | CAKI-1 renal 84.4% | A498 renal 111% | CCRF-CEM leukemia 95.1% | MOLT-4 leukemia 110%

O=C(Nc1ccc(Oc2cccc(F)c2)c(Cl)c1)c1cnccn1
inactive: HCT-15 colon 31.2% | SNB-19 CNS 40.4% | U251 CNS 25.7% | PC-3 prostate 16.7% | UACC-62 melanoma 33.5% | LOX IMVI melanoma 43.9% | SK-MEL-28 melanoma 60.6% | SK-MEL-2 melanoma 37.7% | EKVX NSCLC 51.3% | SN12C renal 45.6% | UO-31 renal 43.4% | TK-10 renal 59.5% | ACHN renal 37.7% | CAKI-1 renal 25.2% | A498 renal 69.4% | CCRF-CEM leukemia 18.4% | MOLT-4 leukemia 41.2%
active: HT29 colon 9.13% | SNB-75 CNS 0.855% | SK-MEL-5 melanoma 9.61%

Clc1nc(N2CCC[N+]3(CC2)CC[N+]2(CCCNCC2)CC3)nc(N2CCC[N+]3(CC2)CC[N+]2(CCCNCC2)CC3)n1 (stereo not given)
inactive: HCT-15 colon 83.2% | HT29 colon 54.9% | SNB-75 CNS 123% | SNB-19 CNS 112% | U251 CNS 91.7% | PC-3 prostate 101% | SK-MEL-5 melanoma 102% | UACC-62 melanoma 96.8% | LOX IMVI melanoma 98% | SK-MEL-28 melanoma 92.2% | SK-MEL-2 melanoma 106% | EKVX NSCLC 108% | SN12C renal 93.7% | UO-31 renal 97.9% | TK-10 renal 133% | ACHN renal 115% | CAKI-1 renal 65.1% | A498 renal 114% | CCRF-CEM leukemia 96.7% | MOLT-4 leukemia 92.3%

CS(=O)(=O)Nc1cc(-c2ccc3ncnc(Nc4cccc(Cl)c4)c3c2)cnc1Cl
active: HCT-15 colon 4.71% | HT29 colon 2.65% | SNB-75 CNS -10.4% | U251 CNS -2.63% | PC-3 prostate -2.27% | SK-MEL-5 melanoma -95.6% | UACC-62 melanoma -23.6% | LOX IMVI melanoma -35.5% | SK-MEL-28 melanoma 5.51% | SK-MEL-2 melanoma -40.6% | EKVX NSCLC -23.9% | UO-31 renal -2.12% | TK-10 renal -20.4% | CAKI-1 renal 2.5% | A498 renal -58.1% | MOLT-4 leukemia -16%
inactive: SNB-19 CNS 18% | SN12C renal 16.2% | ACHN renal 11.8% | CCRF-CEM leukemia 14.7%

O=C1c2c(c3c4cc(F)ccc4oc3c3[nH]c4ccccc4c23)C(=O)N1O
inactive: HCT-15 colon 33.2% | HT29 colon 31.4% | SNB-75 CNS 10.3% | SNB-19 CNS 26.7% | U251 CNS 24.5% | PC-3 prostate 32.3% | SK-MEL-28 melanoma 29% | SK-MEL-2 melanoma 78% | EKVX NSCLC 62.3% | SN12C renal 28.1% | TK-10 renal 102% | CAKI-1 renal 16.9%
active: SK-MEL-5 melanoma -30% | UACC-62 melanoma 3.37% | LOX IMVI melanoma -25.3% | UO-31 renal 8.37% | ACHN renal 0.963% | A498 renal -6.56% | CCRF-CEM leukemia 5.67% | MOLT-4 leukemia -22.5%

Nc1ccc(Cl)c2c(=O)c3ccccc3[nH]c12
inactive: HCT-15 colon 83.1% | HT29 colon 100% | SNB-75 CNS 84.2% | SNB-19 CNS 88.5% | U251 CNS 92.2% | PC-3 prostate 76.6% | SK-MEL-5 melanoma 53.1% | UACC-62 melanoma 93.6% | LOX IMVI melanoma 71.4% | SK-MEL-28 melanoma 113% | SK-MEL-2 melanoma 81.2% | EKVX NSCLC 75.2% | SN12C renal 89.2% | UO-31 renal 65.1% | TK-10 renal 78.1% | ACHN renal 80.8% | CAKI-1 renal 77.7% | A498 renal 69.3% | CCRF-CEM leukemia 100% | MOLT-4 leukemia 74.1%

Cc1nc2sc(C(=O)Nc3ccccc3)c(N)c2cc1C(O)c1ccccc1 (stereo not given)
inactive: HT29 colon 11.9% | SNB-75 CNS 36.9% | SNB-19 CNS 23.5% | U251 CNS 16.9% | PC-3 prostate 21.6% | UACC-62 melanoma 34.6% | LOX IMVI melanoma 26.9% | SK-MEL-28 melanoma 65.7% | SK-MEL-2 melanoma 54.8% | EKVX NSCLC 51.5% | SN12C renal 25.4% | UO-31 renal 45.7% | TK-10 renal 59.3% | ACHN renal 34.4% | CAKI-1 renal 24.8% | MOLT-4 leukemia 15.1%
active: HCT-15 colon 9.11% | SK-MEL-5 melanoma 4.19% | A498 renal -8.48% | CCRF-CEM leukemia 6.36%

Nc1cc(-c2ccc(Cl)cc2)nn1-c1nc(-c2ccc(Br)cc2)cs1
inactive: HCT-15 colon 98.3% | HT29 colon 92% | SNB-75 CNS 89.4% | SNB-19 CNS 91.4% | U251 CNS 95.2% | PC-3 prostate 91.5% | SK-MEL-5 melanoma 100% | UACC-62 melanoma 91.1% | LOX IMVI melanoma 102% | SK-MEL-28 melanoma 95.3% | SK-MEL-2 melanoma 96.9% | EKVX NSCLC 93.6% | SN12C renal 97.7% | UO-31 renal 93.4% | TK-10 renal 96.4% | ACHN renal 101% | CAKI-1 renal 97.8% | A498 renal 91.7% | CCRF-CEM leukemia 104% | MOLT-4 leukemia 103%

Cc1ccc(-c2nnc(SCc3nc(N)nc(Nc4ccccc4F)n3)n2-c2ccccc2)cc1
inactive: HCT-15 colon 91.3% | HT29 colon 98.5% | SNB-75 CNS 102% | SNB-19 CNS 91.8% | U251 CNS 92.8% | PC-3 prostate 87.7% | SK-MEL-5 melanoma 91.5% | UACC-62 melanoma 86% | LOX IMVI melanoma 100% | SK-MEL-28 melanoma 97.5% | SK-MEL-2 melanoma 95.4% | EKVX NSCLC 94.2% | SN12C renal 95.6% | UO-31 renal 70.4% | TK-10 renal 100% | ACHN renal 92% | CAKI-1 renal 85.2% | A498 renal 55.3% | CCRF-CEM leukemia 90.2% | MOLT-4 leukemia 70.2%
